# In PubChem BioAssay AID652031 (The Scripps Research Institute Molecular Screening Center, 2013):
# Among all 16,000 compounds or so, about 70 (0.4%) were called active. Shown is part of a subset that was picked to be rich in actives. Unmarked numbers belong to inactive results. No stated cut-off is given here; in the data, active means inhibition above about 50%; inactive means the rest.
# Biological target: Kappa-type opioid receptor (Homo sapiens) (UniProt P41145)
# Assay: blocks the human kappa opioid receptor, Maybridge compounds (AID 652031)
# Conditions: OPRK1 cells, antagonist mode, fluorescence readout; at 9 µM; stronger effect = higher value
# Kappa-type opioid receptor (Homo sapiens), sequence (P41145 whole entry, looked up): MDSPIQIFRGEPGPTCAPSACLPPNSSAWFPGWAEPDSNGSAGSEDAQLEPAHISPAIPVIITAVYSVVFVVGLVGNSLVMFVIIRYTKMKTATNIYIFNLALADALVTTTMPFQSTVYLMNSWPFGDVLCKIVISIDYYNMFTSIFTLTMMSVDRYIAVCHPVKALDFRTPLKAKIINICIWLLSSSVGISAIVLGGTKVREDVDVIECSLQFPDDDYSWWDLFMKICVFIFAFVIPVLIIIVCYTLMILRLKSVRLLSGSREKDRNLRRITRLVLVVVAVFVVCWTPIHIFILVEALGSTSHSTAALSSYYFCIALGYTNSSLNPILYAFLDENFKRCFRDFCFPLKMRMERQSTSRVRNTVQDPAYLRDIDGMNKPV
row,SMILES,inhibition
1,CCOC(=O)/C(C#N)=C/NNc1c(C)csc1C(=O)OC,8.8%
2,CCOC(=O)C(NC(=O)c1ccco1)(Nc1cc(C)ccn1)C(F)(F)F (stereo unspecified),-1.7%
3,CCOC(=O)N1CCN(CC(O)COc2ccc(OC(F)(F)F)cc2)CC1 (stereo unspecified),3.6%
4,CC(C)(C)C(=O)Nc1c(Br)c(C2CC2)nn1-c1ccccc1,4.1%
5,COC(=O)c1cnc(N2CCCN(C(=O)C3COc4ccccc4O3)CC2)nc1C(F)(F)F (stereo unspecified),-8.4%
6,O=C(NNC(=S)Nc1ccccc1Cl)c1ccc(OC(F)(F)F)cc1,19.8%
7,COC(=O)c1cc(C(N)=O)c(SC)s1,8.2%
8,NC(=O)C1CCN(CC(O)COc2ccc(Cl)c(Cl)c2)CC1 (stereo unspecified),-8.2%
9,Oc1ccccc1C=NCCCN=Cc1ccccc1O,-15.8%
10,CCOC(=O)/C(C#N)=C/c1ccc(-c2nccs2)cc1C(C)(C)C,-2.8%
11,C/C(=N\NC(=S)Nc1cccc(F)c1)c1ccco1,14.4%
12,CSc1sc(C(=O)Nc2cccc(Cl)c2)c(-c2cccs2)c1C#N,5.9%
13,CSc1nnc(-c2ccc(C(F)(F)F)cn2)o1,-0.1%
14,O=C1C=C(NNc2ccccc2)CCC1,-30.2%
15,CC(C)n1c(SCC(=O)c2cccc([N+](=O)[O-])c2)nc2cc(C(F)(F)F)ccc21,-1.6%
16,CC1(C)CC(=O)C(N=Nc2c(F)cccc2F)=C(O)C1,-7.3%
17,CSc1nc(N/C=C(\C#N)C(=O)c2cccs2)n2nc(C)cc2n1,9.3%
18,Cn1cnc(S(=O)(=O)Nc2ccc3[nH]ccc3c2)c1,-0.5%

row,SMILES,inhibition
1,N#CCCSc1sc(=S)sc1SCCC#N,-2.5%
2,CN(C)c1cc(-c2cc(Cl)sc2Cl)oc(=O)c1Cl,-5%
3,CC(C)S(=O)(=O)c1cscc1N/C=C(/C#N)C(=O)C1CC1,14.8%
4,O=C(NNC(=S)Nc1ccc(S(=O)(=O)N2CCCCC2)cc1)c1ccncc1,6%
5,CCCc1c(C(=O)O)cnn1-c1ccc(Cl)cc1,-5.5%
6,N#Cc1cc([N+](=O)[O-])c(N2CCCC2)cc1N1CCCC1,-4.1%
7,O=C(NCc1ccc(F)cc1F)c1cc(C(F)(F)F)cc(C(F)(F)F)c1,2.1%
8,O=S(=O)(Cc1cccc(C(F)(F)F)c1)NCc1ccc2c(c1)OCO2,9.5%
9,N#CCc1ccc(OC(=O)c2cccnc2)cc1,-6.4%
10,Cc1ccccc1C(=O)NNC(=O)c1ccccc1C1=NCCCN1,-4.3%
11,COC(=O)c1ccc(/C=C2\C(=O)Nc3ccccc32)n1-c1ccc(F)cc1,84.7% (active)
12,CC(C)CCOS(=O)(=O)c1ccc2c(c1)Cc1cc(S(=O)(=O)OCCC(C)C)ccc1-2,-2.5%
13,CC(CC(=O)O)Oc1ccc(Cl)cc1[N+](=O)[O-] (stereo unspecified),-0.1%
14,O=C(NCc1ccc2c(c1)OCO2)c1sccc1Br,-14.9%
15,Cc1nn(-c2ccccc2)nc1C(=O)Nc1nnc(C2CC2)s1,8.4%
16,O=C(CSc1nnc(-c2ccncc2)n1Cc1ccccc1)Nc1nnc(-c2ccco2)s1,2.3%
17,Cc1ccc(S(=O)(=O)NNC(=O)CCc2nc(-c3ccc(Cl)cc3)no2)cc1,-5.8%
18,CC(C)c1ccc(N2C(=O)/C(=C\c3ccc(-c4ccc([N+](=O)[O-])cc4)o3)SC2=S)cc1,8.3%
